Giardia FBPA inh: blocks Giardia fructose-bisphosphate aldolase activity. Potency, µM (top dose mostly 59.6 µM), inactives show at the top dose activity, negative = inhibition, usual class: inhibitors. actives 0.71% (n = 290,000). A8B2U2. purified Giardia FBPA; also: potency is read from the fitted curve at half-maximal effect; nearly all actives have a fitted effect of over 55% in size
Target sequence (A8B2U2 whole entry, looked up): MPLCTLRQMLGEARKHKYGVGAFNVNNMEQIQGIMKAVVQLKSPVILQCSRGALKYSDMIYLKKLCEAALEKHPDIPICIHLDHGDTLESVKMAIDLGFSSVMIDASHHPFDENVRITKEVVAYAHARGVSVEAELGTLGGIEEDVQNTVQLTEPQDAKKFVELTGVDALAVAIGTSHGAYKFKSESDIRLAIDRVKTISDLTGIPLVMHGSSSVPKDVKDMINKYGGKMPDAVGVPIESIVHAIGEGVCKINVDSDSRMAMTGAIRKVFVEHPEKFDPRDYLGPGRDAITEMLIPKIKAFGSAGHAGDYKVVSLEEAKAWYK
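40 nM FBPA preincubated 10 min at RT with compound (up to 57.5 uM final), then substrate plus GAPDH/TPI/NAD/arsenate coupling and diaphorase/resazurin added. Fluorescence read after 20 min at RT, 525/598 nm.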
Sm TGR block: inhibitors of Schistosoma mansoni thioredoxin glutathione reductase. Q962Y6. purified TGR, DTNB reduction, TNB absorbance 405 nm. Potency, µM (top dose mostly 114 µM), inactives show top-dose activity change, negative = inhibition, hits mostly inhibitors. actives 3% (n = 360,000). AID 485364; also: potency is read from the fitted curve at half-maximal effect; nearly all actives have a fitted effect of over 60% in size
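First, TGR (20 nM dispensed) and NADPH were mixed with compound. Second, a 15 min room-temperature incubation followed. Third, further NADPH and then DTNB were added to start the reaction. Finally, TNB absorbance was monitored kinetically.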
FMDV inh: antivirals against foot and mouth disease virus. actives 1.2% (n = 410,000). FMDV antiviral cell-based qHTS. AID 1159524. Potency, µM (titrated, usually from 57.9 µM), inactives show at the top dose activity change, negative = inhibition, most hits filed as inhibitors; calls by dose curve; tested in HEK293T cells; also: read-out not given here; potency is read from the fitted curve at half-maximal effect; nearly all actives have a fitted effect of over 45% in size
HCMV antiviral: blocks human cytomegalovirus replication; HFF cells, HCMV-luciferase reporter, 72 h; stronger effect = lower value; activity change, negative = inhibition, % at 57.5 µM; actives 4.5% (n = 410,000); in the data active = activity change below about -60%; inconclusive = no clear call, values can overlap the other calls; inactive = above about -39%
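Human foreskin fibroblasts infected with luciferase-reporter HCMV at MOI 1 PFU/cell, compounds at two doses. Luciferase measured 72 h post infection; normalized to buffer-only basal and Salinomycin (10uM) controls.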
RE007 growth inh: less growth of the S. pombe RE007 Vpr strain; S. pombe RE007 Vpr strain, BacTiter-Glo ATP luminescence, 24 h; AID 651644; Potency, µM (top dose mostly 92.2 µM), without a hit: top-dose activity change, negative = less growth, hits mostly inhibitors; actives 0.21% (n = 360,000); active = well fitted falling curve with a large enough effect; inconclusive = small, poorly fitted or top-dose-only effect; inactive = no such curve, though single readings can be large or run the other way; also: potency is read from the fitted curve at half-maximal effect; nearly all actives have a fitted effect of over 50% in size
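Fission yeast strain RE007, carrying one chromosomally integrated HIV-1 vpr copy, was seeded at OD 0.01 in PMG+AL medium with 23 nL pinned compound. After 24 h at 30 °C and 99% humidity, viability was read by BacTiter-Glo luminescence.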
TbPYK inhibitor: T. brucei pyruvate kinase inhibition | actives 0.12% (n = 410,000) | Potency, µM (highest dose often 76.8 µM), without a hit: at the highest dose activity, negative = inhibition, most hits filed as inhibitors | Q57TT1 | TbPYK enzyme, Kinase-Glo Plus ATP luminescence, 45 min; also: potency is read from the fitted curve at half-maximal effect; nearly all actives have a fitted effect of over 50% in size
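ADP (130 uM final) triggers the TbPYK reaction after compound addition; incubation is 45 min at room temperature. Kinase-Glo Plus is then added and luminescence imaged. Normalized data are fitted to concentration-effect curves.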
Active calls of the source: *; ! = not active in a repeat; [ ] = another dose, or the depositor's remark. In the library only some 7.7% were active in any assay of this set; here they are far more common. Unless noted, calls follow the shape of the dose curve; as a rule, active = well fitted curve in the direction sought with a large enough effect; inconclusive = small, poorly fitted or top-dose-only effect, or another doubt; inactive = no such curve, though single readings can be large; an effect the other way counts as inactive or inconclusive. % is scaled to controls: 0 for no effect and ±100 for the full control effect.

Results for CC(C)c1cnc2c(c1SCc1cccc(F)c1)c(=O)n(C)c(=O)n2C ?
Sm TGR block: 2.9%; FMDV inh: -24.3%; HCMV antiviral: inconclusive; TbPYK inhibitor: inconclusive

What do the screens show for `COc1ccc(S(=O)(=O)NCc2ccco2)cc1-c1nnc2c3ccccc3c(C)nn12`?
Giardia FBPA inh: -3.6%; Sm TGR block: 56.2µM*; FMDV inh: 41.7%; HCMV antiviral: -5.6; RE007 growth inh: 51.2%; TbPYK inhibitor: 3.8%

What do the screens show for `COc1cccc(NC(=O)CSc2nc3c(oc4ccccc43)c(=O)n2Cc2ccco2)c1`?
Sm TGR block: 4.0%; FMDV inh: -4.4%; HCMV antiviral: inconclusive; TbPYK inhibitor: -5.6%

What do the screens show for `CCOc1ccc(C2C3=C(CCCC3=O)Nc3ccc4ncccc4c32)cc1` (configuration not stated)?
Giardia FBPA inh: 2.7%; Sm TGR block: 17.8µM*; FMDV inh: -18.7%; HCMV antiviral: 56.0; RE007 growth inh: 3.6%; TbPYK inhibitor: 1.0%

What do the screens show for `Cc1ccc(NC(=O)Cn2nnc(-c3nc(-c4ccc(Cl)cc4)no3)c2N)cc1C`?
Sm TGR block: -1.3%; FMDV inh: -4.1%; HCMV antiviral: 2.1; TbPYK inhibitor: -7.4%

Results for CCc1ccc(CN(C)C(=O)c2cc(COc3cccc4cnccc34)on2)cc1 ?
Giardia FBPA inh: -13.1%; Sm TGR block: -25.3%; FMDV inh: inconclusive; HCMV antiviral: -99.0*; RE007 growth inh: 3.9%; TbPYK inhibitor: -1.5%

What do the screens show for `COc1ccccc1CNc1ncnc2sc(C(=O)N3CCN(C)CC3)c(C)c12`?
FMDV inh: 2.6%

What do the screens show for `CCN(CC)CCn1c(-c2ccccc2)nc2c(NCc3ccccc3)nc(C)nc21`?
Giardia FBPA inh: 7.2%

Results for CN(C)c1ccc(C(CNC(=O)c2c(F)cccc2Cl)N2CCOCC2)cc1 (configuration not stated) ?
Sm TGR block: -4.5%; FMDV inh: -1.7%; HCMV antiviral: -3.4; TbPYK inhibitor: 0.7%

How did CCCSC1=C(C#N)C(c2cccs2)C(C(=O)Nc2ccccc2)=C(C)N1 (configuration not stated) do in these assays?
Giardia FBPA inh: -0.6%; Sm TGR block: 35.5µM*; FMDV inh: -24.0%; HCMV antiviral: inconclusive; RE007 growth inh: -5.0%; TbPYK inhibitor: 2.5%

What do the screens show for `CCC1=Nc2cc(C(=O)NCCCOC)ccc2Sc2ccc(Br)cc21`?
Sm TGR block: 0.5%; FMDV inh: -3.7%; HCMV antiviral: -87.4*; TbPYK inhibitor: -7.7%

What do the screens show for `COc1cccc(-c2cc(=O)c3cc(O)ccc3o2)c1`?
Giardia FBPA inh: -0.5%

What do the screens show for `NC(=S)NN=C1c2cc(Cl)ccc2-c2c1cc(Cl)cc2[N+](=O)[O-]`?
FMDV inh: 20µM*; RE007 growth inh: 0.1%; TbPYK inhibitor: -5.3%

What do the screens show for `Cc1ccc(CNC(=O)C(=O)NCC(c2cccs2)S(=O)(=O)c2ccccc2)cc1` (configuration not stated)?
Sm TGR block: 2.2%; FMDV inh: -23.2%; HCMV antiviral: inconclusive; TbPYK inhibitor: 0.3%[15.4 µM]

How did COc1ccccc1NC(=O)CN1C(=O)C2(SCC(=O)N2c2ccc(C)c(C)c2)c2ccccc21 (configuration not stated) do in these assays?
Sm TGR block: 2.9%; FMDV inh: inconclusive; HCMV antiviral: -71.9*; TbPYK inhibitor: -5.2%

How did Cc1nn(Cc2ccccc2)c2c1C(c1ccco1)C(C#N)=C(N)O2 (configuration not stated) do in these assays?
Giardia FBPA inh: inconclusive; Sm TGR block: 50.1µM*; FMDV inh: -29.9%; HCMV antiviral: 5.3; RE007 growth inh: 2.0%; TbPYK inhibitor: -13.4%

Results for CC(=O)NC(c1ccc2ccccc2c1)c1ccc2cccnc2c1O (configuration not stated) ?
Giardia FBPA inh: inconclusive; Sm TGR block: -2.6%; FMDV inh: -12.5%; HCMV antiviral: -98.2*; RE007 growth inh: inconclusive; TbPYK inhibitor: -12.1%

Results for Cn1c(=O)n(C)c2cc([N+](=O)[O-])c(N3CCN(C(=O)C(C)(C)C)CC3)cc21 ?
Giardia FBPA inh: -0.7%; Sm TGR block: -1.1%[57.1 µM]; FMDV inh: inconclusive; HCMV antiviral: 0.9; RE007 growth inh: 5.5%; TbPYK inhibitor: 3.1%

How did O=C1c2cccc3cccc(c23)C(=O)N1CCCc1n[nH]c(=S)n1-c1ccccc1 do in these assays?
Giardia FBPA inh: 7.1%; FMDV inh: -22.3%; HCMV antiviral: 34.0; RE007 growth inh: 1.1%; TbPYK inhibitor: 7.08µM*

Results for CCCn1c(NC(=O)c2ccc(Cl)c(S(=O)(=O)N3CCCC3)c2)nc2ccccc21 ?
Giardia FBPA inh: -5.2%; Sm TGR block: -2.7%; FMDV inh: inconclusive; HCMV antiviral: -63.3*; RE007 growth inh: 23.3%; TbPYK inhibitor: 8.2%

How did O=C(C[C@H]1C[C@H](C(=O)N2CCCCC2)[C@@]2(CCc3ccccc3)c3[nH]c4cc(-c5ccco5)ccc4c3CCN2C1=O)NCCN1CCOCC1 do in these assays?
FMDV inh: 0.0%; HCMV antiviral: -101.2*; RE007 growth inh: 17.3%; TbPYK inhibitor: 1.7%

Results for CN1c2ccccc2C(C)(C)C12CC(c1cccc(S(=O)(=O)N3CCCC3)c1)=NO2 (configuration not stated) ?
Giardia FBPA inh: -3.6%; Sm TGR block: -5.9%; FMDV inh: -24.1%; HCMV antiviral: -71.8*; RE007 growth inh: -5.4%; TbPYK inhibitor: 6.0%

What do the screens show for `O=C(N/N=C/c1ccccc1Cl)c1[nH]c2ccc(Br)cc2c1-c1ccccc1`?
Giardia FBPA inh: -4.5%; Sm TGR block: -9.7%; FMDV inh: -19.1%; HCMV antiviral: -17.7; RE007 growth inh: -6.1%; TbPYK inhibitor: 0.1%

How did CC1(Cc2ccc(Cl)cc2)C(=O)Nc2ccc(S(=O)(=O)NC3CCCCC3)cc21 (configuration not stated) do in these assays?
FMDV inh: 5.0%; HCMV antiviral: -18.8; RE007 growth inh: 1.4%; TbPYK inhibitor: 0.4%

Results for C=CCNc1ncnc2c1[nH]c1ccc(C)cc12 ?
Giardia FBPA inh: -10.8%; Sm TGR block: -9.8%; HCMV antiviral: -68.1*; RE007 growth inh: -11.7%; TbPYK inhibitor: 1.0%

How did O=C(Nc1ccc(N2CCN(C(=O)c3ccccc3)CC2)cc1)c1ccc2c(c1)OCCO2 do in these assays?
Sm TGR block: -6.4%; FMDV inh: 31.6µM*; HCMV antiviral: -69.1*; RE007 growth inh: -24.8%; TbPYK inhibitor: -6.7%
